Measurements as given in the supplement of paper PMC4466140.

The binders below were run against AgAbp1 (assay: SPOT peptide array binding signal intensity (averaged, normalized) (arbitrary units (background-subtracted, floor 0; scale differs between SH3 domains)); higher = stronger binding of the SH3 domain to the peptide).
Procedure, shortened: (§1)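 GST-SH3 fusions from four yeast species, purified on glutathione Sepharose, were incubated at 10 μg/ml overnight at 4°C on membranes of synthetic 15-mer peptides in which cysteines were replaced with serines. Binding signal is the normalized, background-subtracted spot intensity averaged over replicates, in domain-specific arbitrary units.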

Binder	SPOT peptide array binding signal intensity
IAPIPMPKPNPTHIS	≤ 0

Each binder was assayed against AgBbc1 in the same assay as above.
Procedure, shortened: as §1

Binder	SPOT peptide array binding signal intensity
IAPIPMPKPNPTHIS	≤ 0

What follows are binders tested against AgBem1-D1 in the same assay as above.
Procedure, shortened: as §1

Binder	SPOT peptide array binding signal intensity
IAPIPMPKPNPTHIS	7

What follows are binders tested against AgBzz1-D1 in the same assay as above.
Procedure, shortened: as §1

Binder	SPOT peptide array binding signal intensity
IAPIPMPKPNPTHIS	≤ 0

What follows are binders tested against AgBzz1-D2 in the same assay as above.
Procedure, shortened: as §1

Binder	SPOT peptide array binding signal intensity
IAPIPMPKPNPTHIS	4

The binders below were run against AgCyk3 in the same assay as above.
Procedure, shortened: as §1

Binder	SPOT peptide array binding signal intensity
IAPIPMPKPNPTHIS	≤ 0

These binders were tested against AgFus1 in the same assay as above.
Procedure, shortened: as §1

Binder	SPOT peptide array binding signal intensity
IAPIPMPKPNPTHIS	44.5

The binders below were run against AgHof1 in the same assay as above.
Procedure, shortened: as §1

Binder	SPOT peptide array binding signal intensity
IAPIPMPKPNPTHIS	≤ 0

Each binder was assayed against AgHse1 in the same assay as above.
Procedure, shortened: as §1

Binder	SPOT peptide array binding signal intensity
IAPIPMPKPNPTHIS	12

Each binder was assayed against AgLsb1 in the same assay as above.
Procedure, shortened: as §1

Binder	SPOT peptide array binding signal intensity
IAPIPMPKPNPTHIS	≤ 0

What follows are binders tested against AgLsb4 in the same assay as above.
Procedure, shortened: as §1

Binder	SPOT peptide array binding signal intensity
IAPIPMPKPNPTHIS	≤ 0

Each binder was assayed against AgMyo5 in the same assay as above.
Procedure, shortened: as §1

Binder	SPOT peptide array binding signal intensity
IAPIPMPKPNPTHIS	≤ 0

These binders were tested against AgNbp2 in the same assay as above.
Procedure, shortened: as §1

Binder	SPOT peptide array binding signal intensity
IAPIPMPKPNPTHIS	61.5

Each binder was assayed against AgRvs167 in the same assay as above.
Procedure, shortened: as §1

Binder	SPOT peptide array binding signal intensity
IAPIPMPKPNPTHIS	0.333

Each binder was assayed against AgSho1 in the same assay as above.
Procedure, shortened: as §1

Binder	SPOT peptide array binding signal intensity
IAPIPMPKPNPTHIS	32

Each binder was assayed against AgSla1-D1-D2 in the same assay as above.
Procedure, shortened: as §1

Binder	SPOT peptide array binding signal intensity
IAPIPMPKPNPTHIS	≤ 0

What follows are binders tested against AgSla1-D3 in the same assay as above.
Procedure, shortened: as §1

Binder	SPOT peptide array binding signal intensity
IAPIPMPKPNPTHIS	4.5

Each binder was assayed against CaAbp1-D1 in the same assay as above.
Procedure, shortened: as §1

Binder	SPOT peptide array binding signal intensity
IAPIPMPKPNPTHIS	≤ 0

Each binder was assayed against CaAbp1-D2 in the same assay as above.
Procedure, shortened: as §1

Binder	SPOT peptide array binding signal intensity
IAPIPMPKPNPTHIS	28.5

The binders below were run against CaBbc1 in the same assay as above.
Procedure, shortened: as §1

Binder	SPOT peptide array binding signal intensity
IAPIPMPKPNPTHIS	≤ 0

The binders below were run against CaBem1-D1 in the same assay as above.
Procedure, shortened: as §1

Binder	SPOT peptide array binding signal intensity
IAPIPMPKPNPTHIS	48.5

These binders were tested against CaBzz1-D1 in the same assay as above.
Procedure, shortened: as §1

Binder	SPOT peptide array binding signal intensity
IAPIPMPKPNPTHIS	≤ 0

These binders were tested against CaBzz1-D2 in the same assay as above.
Procedure, shortened: as §1

Binder	SPOT peptide array binding signal intensity
IAPIPMPKPNPTHIS	9.75

The binders below were run against CaCyk3 in the same assay as above.
Procedure, shortened: as §1

Binder	SPOT peptide array binding signal intensity
IAPIPMPKPNPTHIS	≤ 0

These binders were tested against CaFus1 in the same assay as above.
Procedure, shortened: as §1

Binder	SPOT peptide array binding signal intensity
IAPIPMPKPNPTHIS	170

Each binder was assayed against CaHof1 in the same assay as above.
Procedure, shortened: as §1

Binder	SPOT peptide array binding signal intensity
IAPIPMPKPNPTHIS	0.5

What follows are binders tested against CaHse1 in the same assay as above.
Procedure, shortened: as §1

Binder	SPOT peptide array binding signal intensity
IAPIPMPKPNPTHIS	33.8

The binders below were run against CaLsb1 in the same assay as above.
Procedure, shortened: as §1

Binder	SPOT peptide array binding signal intensity
IAPIPMPKPNPTHIS	≤ 0

These binders were tested against CaLsb4 in the same assay as above.
Procedure, shortened: as §1

Binder	SPOT peptide array binding signal intensity
IAPIPMPKPNPTHIS	51

What follows are binders tested against CaMyo5 in the same assay as above.
Procedure, shortened: as §1

Binder	SPOT peptide array binding signal intensity
IAPIPMPKPNPTHIS	3

These binders were tested against CaNbp2 in the same assay as above.
Procedure, shortened: as §1

Binder	SPOT peptide array binding signal intensity
IAPIPMPKPNPTHIS	430

These binders were tested against CaRvs167 in the same assay as above.
Procedure, shortened: as §1

Binder	SPOT peptide array binding signal intensity
IAPIPMPKPNPTHIS	≤ 0

These binders were tested against CaRvs167-3 in the same assay as above.
Procedure, shortened: as §1

Binder	SPOT peptide array binding signal intensity
IAPIPMPKPNPTHIS	≤ 0

These binders were tested against CaSho1 in the same assay as above.
Procedure, shortened: as §1

Binder	SPOT peptide array binding signal intensity
IAPIPMPKPNPTHIS	305

These binders were tested against CaSla1-D1-D2 in the same assay as above.
Procedure, shortened: as §1

Binder	SPOT peptide array binding signal intensity
IAPIPMPKPNPTHIS	58.5

What follows are binders tested against CaSla1-D3 in the same assay as above.
Procedure, shortened: as §1

Binder	SPOT peptide array binding signal intensity
IAPIPMPKPNPTHIS	52.5

Each binder was assayed against ScAbp1 in the same assay as above.
Procedure, shortened: as §1

Binder	SPOT peptide array binding signal intensity
IAPIPMPKPNPTHIS	≤ 0

The binders below were run against ScBbc1 in the same assay as above.
Procedure, shortened: as §1

Binder	SPOT peptide array binding signal intensity
IAPIPMPKPNPTHIS	≤ 0

The binders below were run against ScBem1-D1 in the same assay as above.
Procedure, shortened: as §1

Binder	SPOT peptide array binding signal intensity
IAPIPMPKPNPTHIS	≤ 0

Each binder was assayed against ScBzz1-D1 in the same assay as above.
Procedure, shortened: as §1

Binder	SPOT peptide array binding signal intensity
IAPIPMPKPNPTHIS	≤ 0

These binders were tested against ScBzz1-D2 in the same assay as above.
Procedure, shortened: as §1

Binder	SPOT peptide array binding signal intensity
IAPIPMPKPNPTHIS	≤ 0

Each binder was assayed against ScCyk3 in the same assay as above.
Procedure, shortened: as §1

Binder	SPOT peptide array binding signal intensity
IAPIPMPKPNPTHIS	≤ 0

What follows are binders tested against ScFus1 in the same assay as above.
Procedure, shortened: as §1

Binder	SPOT peptide array binding signal intensity
IAPIPMPKPNPTHIS	56

These binders were tested against ScHof1 in the same assay as above.
Procedure, shortened: as §1

Binder	SPOT peptide array binding signal intensity
IAPIPMPKPNPTHIS	≤ 0

What follows are binders tested against ScHse1 in the same assay as above.
Procedure, shortened: as §1

Binder	SPOT peptide array binding signal intensity
IAPIPMPKPNPTHIS	≤ 0

Each binder was assayed against ScLsb1 in the same assay as above.
Procedure, shortened: as §1

Binder	SPOT peptide array binding signal intensity
IAPIPMPKPNPTHIS	≤ 0

These binders were tested against ScLsb2 in the same assay as above.
Procedure, shortened: as §1

Binder	SPOT peptide array binding signal intensity
IAPIPMPKPNPTHIS	≤ 0

The binders below were run against ScLsb3 in the same assay as above.
Procedure, shortened: as §1

Binder	SPOT peptide array binding signal intensity
IAPIPMPKPNPTHIS	≤ 0

These binders were tested against ScLsb4 in the same assay as above.
Procedure, shortened: as §1

Binder	SPOT peptide array binding signal intensity
IAPIPMPKPNPTHIS	≤ 0

The binders below were run against ScMyo3 in the same assay as above.
Procedure, shortened: as §1

Binder	SPOT peptide array binding signal intensity
IAPIPMPKPNPTHIS	≤ 0

These binders were tested against ScMyo5 in the same assay as above.
Procedure, shortened: as §1

Binder	SPOT peptide array binding signal intensity
IAPIPMPKPNPTHIS	≤ 0

What follows are binders tested against ScNbp2 in the same assay as above.
Procedure, shortened: as §1

Binder	SPOT peptide array binding signal intensity
IAPIPMPKPNPTHIS	158

Each binder was assayed against ScPex13 in the same assay as above.
Procedure, shortened: as §1

Binder	SPOT peptide array binding signal intensity
IAPIPMPKPNPTHIS	22.2

What follows are binders tested against ScRvs167 in the same assay as above.
Procedure, shortened: as §1

Binder	SPOT peptide array binding signal intensity
IAPIPMPKPNPTHIS	0.333

The binders below were run against ScSho1 in the same assay as above.
Procedure, shortened: as §1

Binder	SPOT peptide array binding signal intensity
IAPIPMPKPNPTHIS	158

What follows are binders tested against ScSla1-D1-D2 in the same assay as above.
Procedure, shortened: as §1

Binder	SPOT peptide array binding signal intensity
IAPIPMPKPNPTHIS	0.5

These binders were tested against ScSla1-D3 in the same assay as above.
Procedure, shortened: as §1

Binder	SPOT peptide array binding signal intensity
IAPIPMPKPNPTHIS	81.5

The binders below were run against SpAbp1-D1 in the same assay as above.
Procedure, shortened: as §1

Binder	SPOT peptide array binding signal intensity
IAPIPMPKPNPTHIS	8.5

These binders were tested against SpBbc1 in the same assay as above.
Procedure, shortened: as §1

Binder	SPOT peptide array binding signal intensity
IAPIPMPKPNPTHIS	≤ 0

Each binder was assayed against SpBzz1-D1 in the same assay as above.
Procedure, shortened: as §1

Binder	SPOT peptide array binding signal intensity
IAPIPMPKPNPTHIS	37.5

What follows are binders tested against SpBzz1-D2 in the same assay as above.
Procedure, shortened: as §1

Binder	SPOT peptide array binding signal intensity
IAPIPMPKPNPTHIS	0.5
TPTSGPPLLPPRNTM	1

The binders below were run against SpCyk3 in the same assay as above.
Procedure, shortened: as §1

Binder	SPOT peptide array binding signal intensity
IAPIPMPKPNPTHIS	≤ 0
TPTSGPPLLPPRNTM	4.5

The binders below were run against SpHof1 in the same assay as above.
Procedure, shortened: as §1

Binder	SPOT peptide array binding signal intensity
IAPIPMPKPNPTHIS	≤ 0
TPTSGPPLLPPRNTM	12.5

What follows are binders tested against SpHof1-2 in the same assay as above.
Procedure, shortened: as §1

Binder	SPOT peptide array binding signal intensity
IAPIPMPKPNPTHIS	7
TPTSGPPLLPPRNTM	19

The binders below were run against SpHof1-3 in the same assay as above.
Procedure, shortened: as §1

Binder	SPOT peptide array binding signal intensity
IAPIPMPKPNPTHIS	≤ 0
TPTSGPPLLPPRNTM	18.8

Each binder was assayed against SpHse1 in the same assay as above.
Procedure, shortened: as §1

Binder	SPOT peptide array binding signal intensity
IAPIPMPKPNPTHIS	217
TPTSGPPLLPPRNTM	31.5

These binders were tested against SpLsb1 in the same assay as above.
Procedure, shortened: as §1

Binder	SPOT peptide array binding signal intensity
IAPIPMPKPNPTHIS	≤ 0
TPTSGPPLLPPRNTM	1190

These binders were tested against SpLsb4 in the same assay as above.
Procedure, shortened: as §1

Binder	SPOT peptide array binding signal intensity
IAPIPMPKPNPTHIS	92.5
TPTSGPPLLPPRNTM	6300

The binders below were run against SpMyo1 in the same assay as above.
Procedure, shortened: as §1

Binder	SPOT peptide array binding signal intensity
IAPIPMPKPNPTHIS	0.5
TPTSGPPLLPPRNTM	156

Each binder was assayed against SpNbp2 in the same assay as above.
Procedure, shortened: as §1

Binder	SPOT peptide array binding signal intensity
IAPIPMPKPNPTHIS	29
TPTSGPPLLPPRNTM	≤ 0

Each binder was assayed against SpPex13 in the same assay as above.
Procedure, shortened: as §1

Binder	SPOT peptide array binding signal intensity
IAPIPMPKPNPTHIS	2
TPTSGPPLLPPRNTM	84.5

What follows are binders tested against SpRvs167 in the same assay as above.
Procedure, shortened: as §1

Binder	SPOT peptide array binding signal intensity
IAPIPMPKPNPTHIS	≤ 0
TPTSGPPLLPPRNTM	2660

What follows are binders tested against SpSla1-D1-D2 in the same assay as above.
Procedure, shortened: as §1

Binder	SPOT peptide array binding signal intensity
IAPIPMPKPNPTHIS	≤ 0
TPTSGPPLLPPRNTM	3

These binders were tested against SpSla1-D3 in the same assay as above.
Procedure, shortened: as §1

Binder	SPOT peptide array binding signal intensity
IAPIPMPKPNPTHIS	32
TPTSGPPLLPPRNTM	4.5
